From PubChem
Most compounds without a hit are left out; they make up all but 8% or so of the library.
FMDV inh: foot and mouth disease virus antiviral activity; FMDV antiviral cell-based qHTS; Potency, µM (highest dose often 57.9 µM), for inactives: top-dose activity change, negative = inhibition, most hits filed as inhibitors; 410,000 tested, 1.2% active; AID 1159524; calls by dose curve; tested in HEK293T cells; also: read-out not given here; potency is read from the fitted curve at half-maximal effect; % is scaled to controls: 0 for no effect and ±100 for the full control effect; nearly all actives have a fitted effect of over 45% in size
HCV inh: inhibitors of hepatitis C virus infection; Huh7.5.1 HCVcc-Cre infection, luciferase reporter, 44 h; Potency, µM (doses to about 41.8 µM), for inactives: top-dose activity change, negative = inhibition, most hits filed as inhibitors; 340,000 tested, 3.4% active; active = well fitted inhibition curve with a large enough effect; inconclusive = small, poorly fitted or top-dose-only effect, or another doubt; inactive = no such curve, though single readings can be large or run the other way; also: potency is read from the fitted curve at half-maximal effect; % is scaled to controls: 0 for no effect and ±100 for the full control effect
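Cells seeded at 1,000/well and cultured 4 h, then compounds added followed by HCVcc-Cre virus (~0.5 moi). After 44 h further culture, luciferase substrate was added, plates held 15 min at room temperature, and luminescence read for 15 sec.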
SARS PLP yeast: inhibitors of SARS-CoV papain-like protease in yeast; S. cerevisiae expressing SARS-CoV PLpro, growth rescue; 330,000 tested, 0.19% active; Potency, µM (titrated, usually from 32.9 µM), for inactives: top-dose activity, positive = growth rescue, hits mostly activators; AID 485353; calls by dose curve; also: potency is read from the fitted curve at half-maximal effect; 0% is about no effect; nearly all actives have a fitted effect of over 55% in size
MARV entry inh: Marburg virus entry inhibition | Marburg virus pseudotyped entry inhibition, cell reporter | Potency, µM (titrated, usually from 37.8 µM), for the others: top-dose activity change, negative = inhibition, actives largely listed as inhibitors | 300,000 tested, 1.8% active | AID 540276; calls by dose curve; tested in HEK293 cells; also: potency is read from the fitted curve at half-maximal effect; % is scaled to controls: 0 for no effect and ±100 for the full control effect
LASV entry inh: blocks Lassa virus binding to or entry into cells | Lassa virus pseudotype entry inhibition, cell reporter | Potency, µM (titrated, usually from 37.9 µM), inactives show at the top dose activity change, negative = inhibition, most hits filed as inhibitors | 300,000 tested, 1.2% active | AID 540256; calls by dose curve; tested in HEK293 cells; also: potency is read from the fitted curve at half-maximal effect; % is scaled to controls: 0 for no effect and ±100 for the full control effect; nearly all actives have a fitted effect of over 50% in size
HCMV inh: human cytomegalovirus inhibition; activity change, negative = inhibition, % at 57.5 µM; 410,000 tested, 4.5% active; AID 1259415; HFF cells, HCMV-luciferase reporter, 72 h; hits give low values; in the data active = activity change below about -60%; inconclusive = no clear call, values can overlap the other calls; inactive = above about -39%; also: % is scaled to controls: 0 for no effect and ±100 for the full control effect
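Two-dose cell screen: HFF monolayers treated with compounds and infected with luciferase-expressing HCMV at 1 PFU/cell, 72 h at 37C, then lysed for luciferase measurement.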
* = called active by the depositor; ? = inconclusive; . = not tested or not shown; [ ] = another dose, or the depositor's remark.

SMILES | FMDV inh | HCV inh | SARS PLP yeast | MARV entry inh | LASV entry inh | HCMV inh
CC(=O)Nc1cccc(NC(=O)CSc2ncc(-c3ccc(Cl)cc3)n2Cc2ccco2)c1 | 14µM* | 10µM* | -11% | ? | ? | -35
Cc1ccc2nc(SCC(=O)N3CCN(C(=O)c4ccco4)CC3)[nH]c2c1 | -4% | 21% | 15% | 27% | -9% | 11
CCOC(=O)[C@]12Cc3cc(C)ccc3[C@H]1N(Cc1ccccc1)C(=O)c1ccccc12 | ? | -12%[8.37 µM] | . | . | . | -13
O=C(CCl)NN=C(c1ccccc1)c1ccccc1 | 25µM* | -18% | 2% | -1%[46.1 µM] | -15%[46.1 µM] | ?
CN1Cc2c(N3CCOCC3)nc3sc(C#N)c(N)c3c2CC1(C)C | -22% | -8% | 1% | -10%[46.1 µM] | ? | 32
Cc1ccccc1Sc1ccc(N)cn1 | 2% | -9% | . | . | . | 27
O=c1c2c([nH]c3ccccc13)CCCCC2 | -12% | -20% | -12% | 17%[46.1 µM] | 7%[46.1 µM] | -19
COC(=O)c1c(-c2ccc(Cl)cc2)noc1N1CCN(c2ccccc2OC)CC1 | ? | . | . | . | 17%[46.1 µM] | -37
O=[N+]([O-])c1cc(-c2ncccn2)c([N+](=O)[O-])s1 | 40µM* | ? | -127% | ? | ? | -27
COc1ccc(S(=O)(=O)N(CC(=O)Nc2cccc(C(F)(F)F)c2)c2ccc(C)cc2)cc1 | -16% | . | . | ? | ? | -36
Cc1cccc(NC(=O)c2c(Br)sc3c2CCCC3)c1 | -6% | . | . | . | 22%[46.1 µM] | 0
N#CCSc1nc2ccccc2c2nc3ccccc3n12 | ? | ? | -30% | ? | 3% | -103*
O=C(Nc1cccc(S(=O)(=O)N2CCCCC2)c1)c1ccc(OCC2CCCO2)cc1 (stereo unspecified) | ? | ? | 0% | ? | ? | -66*
CC(C)=NNc1ncnc2nc[nH]c12 | 14% | -27% | . | 2% | -18% | -9
CCC(Sc1ncc(S(=O)(=O)c2ccc(Cl)cc2)c(=O)[nH]1)C(=O)Nc1ccc(OC)cc1 (stereo unspecified) | 1% | . | . | 4%[46.1 µM] | . | 4
COc1cc(NC(=O)c2n[nH]c(=O)c3ccccc23)cc(OC)c1 | -14% | 5% | -1% | . | . | -36
CCc1nccn1CCC(=O)N1CCCC(N2CCN(c3ccccc3C)CC2)C1 (stereo unspecified) | -10% | ? | 1% | -24% | 1% | -87*
CCOC(=O)c1sc2nc(C)nc(NCc3ccc(F)cc3)c2c1C | -11% | ? | -5% | ? | ? | ?
COc1ccc(NC(=O)N2CC3(CCN(C(=O)c4csnn4)CC3)C2)cc1 | 3% | . | . | . | . | .
COc1cccc2cc(-c3nc4ccc(C)cc4[nH]3)c(=O)oc12 | 45% | . | . | . | 20%[46.1 µM] | 46
CCN(c1cccc(C)c1)S(=O)(=O)c1ccc2c(c1)CCN2C(C)=O | ? | 11µM* | -3% | ? | ? | ?
COc1ccc(CN2CCc3nc(N4CCN(c5ccc(F)cc5)CC4)ncc3C2)c(OC)c1OC | 20µM* | . | . | . | ? | -36
COC(=O)C=CC(=NNc1ccccc1)c1ccccc1 | -20% | 22µM* | . | ? | -17%[46.1 µM] | 46
COc1ccc(CCC(=O)NCc2nc3cccnc3n2Cc2ccc(F)cc2)cc1 | -3% | . | . | . | 9%[46.1 µM] | ?
Cc1ccc(NC(=O)c2ccc([N+](=O)[O-])o2)cc1S(=O)(=O)N1CCOCC1 | -25% | 10µM* | -3% | ? | ? | -95*
SMILES | FMDV inh | HCV inh | SARS PLP yeast | MARV entry inh | LASV entry inh | HCMV inh
CCOc1ccccc1NC(=O)c1cc(S(=O)(=O)N2CCOCC2)cn1C | ? | . | . | . | 5%[46.1 µM] | -15
O=C(Nc1ccc(N2CCOCC2)c(Cl)c1)c1ccc([N+](=O)[O-])o1 | 0% | 11µM* | -5% | . | . | -102*
COc1ccc(-c2csc(N(CCCN(C)C)C(=O)c3ccccc3Cl)n2)cc1 | 20% | ? | . | 5.6µM* | ? | -37
COc1ccc2nc(NC(=O)c3nc(S(=O)(=O)Cc4ccc(C)cc4)ncc3Cl)sc2c1 | -9% | . | . | ? | ? | -100*
Cc1ccc(OCCNC(=O)c2cccc(S(=O)(=O)NCc3ccccc3)c2)cc1 | 17% | ? | 0% | 6.3µM* | ? | -24
CS(=O)(=O)Nc1ccc(-c2nc3ccccc3s2)cc1 | 0% | . | . | ? | ? | 12
